# Compound activity (PubChem)
# Only some compounds are listed: those with a hit (about 0.99% of all), similar ones and a draw of the others.
# MKP-1 inh – inhibitors of human MKP-1 phosphatase; P28562; hit rate 0.15% among 65,000; inhibition, %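 (compounds tested at a single concentration somewhere between 10 and 100 µM)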; AID 374; recombinant MKP-1, OMFP hydrolysis fluorescence;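 active = inhibition above about 50%, limit read from the data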;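 note: 0% = DMSO max control wells and 100% = wells with enzyme stopped by NaOH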
# Hsp90 inh – displaces geldanamycin probe from tumor Hsp90; P07900; NCI-N417 lysate Hsp90, Cy3B-geldanamycin FP displacement; inhibition, % at 30 µM; hit rate 0.35% among 64,000; AID 429;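 active = inhibition above 50%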;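 note: 0% = tracer plus lysate wells and 100% = tracer alone without lysate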
# Cdc25B block – inhibitors of human Cdc25B phosphatase | P30305 | recombinant Cdc25B, OMFP fluorescence Ex485/Em525 | inhibition, %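 (compounds tested at 10 µM final in the well)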 | hit rate 0.1% among 65,000; in the data active = inhibition above about 50%
# SK-BR-3 tox 24h – SK-BR-3 proliferation inhibitors. hit rate 0.47% among 41,000. AID 847. viability, % at 10 µM. SK-BR-3 viability, CellTiter-Glo ATP luminescence, 24 h; hits give low values;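 active = viability at or below the median of all test compounds minus 3 SD, in both replicates if run twice, cut at about 45% in these data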;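 note: 100% = median untreated cell wells and 0% = median positive control drug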
# ROCK2 blocker – blocks human Rho kinase 2 activity | O75116 | purified ROCK2, Kinase-Glo ATP depletion luminescence | inhibition, % at 6 µM | hit rate 0.35% among 60,000 | AID 604;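 active = inhibition above the screen-wide mean inhibition plus 3 SD, cut at about 18% in these data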;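 note: plate controls were DMSO wells for no effect and Y-27632 control wells after no-enzyme background subtraction for full effect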
# PKA inh – inhibitors of human protein kinase A | PKA Kemptide phosphorylation, Kinase-Glo ATP luminescence | inhibition, % at 6 µM | P17612 | hit rate 0.1% among 65,000 | AID 524;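 active = inhibition above the screen-wide mean inhibition plus 3 SD, cut at about 21% in these data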
# Starred values were filed as active, the others as inactive; / = no result shown.
SMILES,MKP-1 inh,Hsp90 inh,Cdc25B block,SK-BR-3 tox 24h,ROCK2 blocker,PKA inh
CC(C)Oc1ccc(/C(O)=C2/C(=O)C(=O)N(CCN(C)C)C2c2ccco2)cc1 (stereo not given),-19.2,-5.2,3.9,78.9,-16.0,1.5
Cc1ccc(NC(=O)CSc2nnc(-c3ccc(S(=O)(=O)N4CCCC4)cc3)o2)cc1C,53.2*,1.9,-5.5,/,1.4,2.0
O=S1(=O)C=C(Sc2nc3ccccc3s2)c2ccccc21,9.7,-1.7,-0.3,21.7*,3.1,1.6
COC(=O)c1[nH]c2ccc(C)cc2c1NS(=O)(=O)c1ccc(F)c(C)c1,-26.4,-6.5,-10.9,77.7,9.2,11.0
Cc1ccc(S(=O)(=O)C(CCC(=O)N2CCOCC2)S(=O)(=O)c2ccc(C)cc2)cc1,-8.3,87.6*,-1.0,99.6,1.1,7.8
COc1ccc(N(Cc2cc(=O)[nH]c3ccccc23)C(=O)c2ccco2)cc1,-29.3,-5.2,-8.5,43.6*,-6.5,-3.4
CC1=NN(c2ccccc2)C(=O)C1,-13.4,-2.6,2.2,98.6,19.4*,0.9
O=S1(=O)C=C(Sc2nnc(-c3ccccc3)o2)c2ccccc21,1.0,2.8,-4.7,1.4*,1.1,1.2
CCn1nnc(NC(=O)COc2cc(C)ccc2C(C)C)n1,4.0,71.6*,-7.7,97.0,6.0,11.0
CCOC(=O)C1=C(N)OC2=C(C(=O)CCC2)C1c1ccccc1OCC (stereo not given),11.1,0.2,-6.2,97.7,5.5,7.4
Cc1ccc(S(=O)(=O)N(C)CCCC(=O)N2CCOCC2)cc1,7.9,-0.4,-9.4,92.7,2.3,9.8
N#Cc1ccc(OCC(=O)N2CCN(S(=O)(=O)c3cccs3)CC2)cc1,-8.7,0.6,2.2,/,5.1,9.5
O=c1c2cc(N3CCOCC3)ccc2[nH]c(=S)n1Cc1ccco1,81.4*,-2.9,-0.8,/,/,-0.4
CCN(CC)C(=O)c1csc(Nc2ccc(C)cc2)n1,-3.6,0.2,-15.3,38.2*,-1.3,-1.5
O=C(c1cc2cc3ccc(Cl)cc3nc2o1)N1CCN(Cc2ccc3c(c2)OCO3)CC1,-4.0,0.4,11.8,/,-1.4,0.3
O=c1c(O)c(-c2cc(O)c(O)c(O)c2)oc2cc(O)cc(O)c12,/,100.0*,/,/,/,/
COc1cccc2c1C(=O)c1c(O)c3c(c(O)c1C2=O)C[C@@](O)(C(C)=O)C[C@@H]3O[C@H]1C[C@H](N)[C@H](O)[C@H](C)O1,6.2,79.6*,-1.4,98.7,-11.1,-8.1
O=C(Cn1c(NCCCO)nc2ccccc21)c1cccc(Br)c1,2.4,-4.6,-1.2,103.1,6.5,1.7
CC(C)c1ccc(-c2noc(C3CCCN(C(=O)c4ccc(F)cc4F)C3)n2)cc1 (stereo not given),14.8,-3.0,-32.8,106.2,2.2,0.8
COc1ccc(N(CC(=O)O)S(=O)(=O)c2cccnc2)cc1,-0.6,2.1,-12.2,84.6,6.0,6.7
Oc1ccc(-c2nc(-c3ccc(O)c(O)c3)cs2)cc1,7.3,99.4*,8.0,/,1.5,0.1
O=C(Nc1ccc2c(c1)OCCO2)C1CCN(C(=O)c2ccc(F)cc2)CC1,3.7,-1.2,-3.1,91.5,2.7,-0.1
COc1ccc(-n2c(SCC(=O)N3CCCC3)nc3c([nH]c4ccccc43)c2=O)cc1,54.2*,-2.8,-42.3,/,4.1,3.7
Cc1nnc(SCCn2c(Br)nc3c2c(=O)n(C)c(=O)n3C)s1,-12.2,-2.4,4.8,92.5,5.8,9.1
O=C(Cn1ccc2ccccc2c1=O)N1CCN(Cc2ccc3c(c2)OCO3)CC1,-3.7,-1.8,-7.4,84.1,9.0,6.7
SMILES,MKP-1 inh,Hsp90 inh,Cdc25B block,SK-BR-3 tox 24h,ROCK2 blocker,PKA inh
CCOc1ccc(S(=O)(=O)N2CCN(c3ccccc3)CC2)c2cccnc12,28.5,-5.0,-2.6,41.8*,5.4,8.3
CC1CC(C)(C)Nc2ccc(OC(=O)c3ccco3)cc21 (stereo not given),-0.5,4.2,-13.3,19.8*,1.1,6.7
Cc1ccc(S(=O)(=O)N2CCC(C(=O)N[C@@H](C)C(=O)Nc3ccc4c(c3)OCO4)CC2)cc1,-15.7,65.0*,1.8,79.8,16.4,10.1
CCn1c(CSc2nccn2C)nc2cc(C(=O)O)ccc21,6.1,88.8*,-4.3,/,-2.7,0.6
O=C(c1cccs1)N(Cc1ccco1)C1CCS(=O)(=O)C1 (stereo not given),-2.7,-4.9,-1.0,96.5,-4.8,-2.2
O=C(Cn1cnc2ccccc2c1=O)NCCC(=O)Nc1ccc2c(c1)OCCO2,7.0,85.6*,-10.9,101.9,3.3,-8.4
CC1(C)CC2(CCO1)N1CC3(C)CN2CC(C)(C1)C3O (stereo not given),0.2,-2.9,-5.1,/,4.9,10.2
Cc1ccc(C)c(-n2nnnc2SCC(=O)c2ccc3c(c2)NC(=O)CO3)c1,52.3*,-6.0,-6.1,/,1.5,-2.7
CNc1ncnc2c1ncn2[C@H]1C[C@H](OP(=O)(O)O)[C@@H](COP(=O)(O)O)O1,/,-2.3,/,/,/,/
COCCOC(=O)C1=C(C)N=C2SCCC(=O)N2C1c1cc(Br)ccc1OC (stereo not given),2.4,-2.1,-8.0,85.5,2.5,4.0
COC(=O)c1cc(NCc2ccc3c(c2)OCO3)ccc1N1CCOCC1,26.8,2.5,-11.3,93.7,-2.4,-6.7
O=C(NCc1cccs1)C1CCN(c2nc3ccccc3o2)CC1,6.7,-0.3,-4.9,/,4.6,8.3
CCOc1ccc(S(=O)(=O)Nc2cccc(Cl)c2)cc1,-1.5,-2.7,-11.6,82.7,3.0,1.6
O=c1c2cc(Cl)ccc2[nH]c(=S)n1Cc1ccco1,-4.9,-6.8,-5.6,/,/,6.2
Cc1nn2c(-c3cccc(NC(=O)c4ccco4)c3)nnc2c2ccccc12,51.0*,-9.4,-11.2,74.4,8.1,8.4
COc1cccc(N2CCN(c3ncnc4c3[nH]c3ccccc34)CC2C)c1 (stereo not given),-11.6,-1.0,3.9,59.6,-11.0,-10.0
O=C(NCC1CCCCC1)C1CCN(C(=O)NC2CCCCC2)CC1,14.9,-0.9,-7.3,34.7*,-3.9,-2.2
CN(Cc1nc2ccccc2c(=O)[nH]1)CC(O)COCc1ccco1 (stereo not given),4.7,-5.7,-0.7,/,-1.9,-0.2
CNC(=O)[C@H]1O[C@@H](n2cnc3c(N)ncnc32)C(O)[C@H]1O (stereo not given in full),/,22.4,/,/,/,/
O=C(CN1C(=O)c2ccccc2S1(=O)=O)N1CCN(Cc2ccc3c(c2)OCO3)CC1,3.3,-0.1,-2.6,39.7*,0.2,11.7
Cc1ccc(-c2ccc(/C=N/c3ncn[nH]3)o2)cc1Cl,-7.7,-6.5,-15.0,34.9*,0.7,-0.5
Cc1c(N=Cc2ccc(-c3ccc(Cl)cc3)o2)c(=O)n(-c2ccccc2)n1C,6.5,0.2,-0.9,96.9,-3.0,0.5
Cc1ccc2c(c1)C(N1CCN(C)CC1)=Nc1cccnc1N2,/,0.5,/,/,/,/
COc1ccc(N2CCN(Cc3cc(=O)oc4cc(C)c(Cl)c(C)c34)CC2)cc1,5.4,-1.9,-0.4,42.3*,-2.7,-3.3
